D3 ag = agonists of human D3 dopamine receptor | max activation, % | D3R DiscoveRx beta-arrestin cells, luminescence, 90 min | hit rate 0.58% among 410,000; in the data active = max activation above about 30%
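Agonist-mode cell screen: cells plated at 1500/well and incubated overnight at 37 °C, then exposed to library compounds for 90 min at 37 °C. Detection reagent was added for 30–60 min at room temperature, and luminescence was read.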
D3 antag = blocks the human D3 dopamine receptor. D3R cells, DiscoveRx beta-arrestin luminescence, antagonist mode; active compounds read low. hit rate 2.5% among 360,000. max response, negative = inhibition, %. AID 652054; in the data active = max response below about -50%; inconclusive = no clear call, values can overlap the other calls
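Cells expressing the human receptor were seeded at 1500 cells/well, incubated overnight at 37 degrees C in 5% CO2, then exposed to library compounds with dopamine controls for 90 minutes at 37 degrees C before luminescent detection.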
D1 antagonist = human D1 dopamine receptor antagonism; P21728; hit rate 3.2% among 360,000; activity change, negative = inhibition, % at 10 µM; AID 504652; HEK293 TREx D1 cells, calcium flux, dopamine EC80; active compounds read low; in the data active = activity change below about -30%
Target sequence (P21728 whole entry, looked up): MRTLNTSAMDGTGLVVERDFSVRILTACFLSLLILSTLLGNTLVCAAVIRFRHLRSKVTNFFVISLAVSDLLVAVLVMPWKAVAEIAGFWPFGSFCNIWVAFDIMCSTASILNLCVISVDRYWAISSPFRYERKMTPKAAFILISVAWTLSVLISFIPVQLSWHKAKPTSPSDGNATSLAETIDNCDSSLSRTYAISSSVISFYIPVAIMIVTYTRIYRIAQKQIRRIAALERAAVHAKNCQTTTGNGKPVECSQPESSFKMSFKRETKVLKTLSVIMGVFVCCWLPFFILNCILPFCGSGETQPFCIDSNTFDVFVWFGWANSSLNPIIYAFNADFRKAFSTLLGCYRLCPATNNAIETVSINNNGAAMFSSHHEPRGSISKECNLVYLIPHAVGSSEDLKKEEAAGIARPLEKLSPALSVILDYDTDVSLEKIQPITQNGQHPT
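Using tetracycline-induced force-coupled D1 Hek293 cells and a calcium dye, signals were followed for 180 s after compound, then for 180 s after EC80 dopamine, to detect inhibitors.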
D1 potentiator = human D1 dopamine receptor positive modulation; hit rate 0.036% among 360,000; potentiation, % at 10 µM; AID 504651; HEK293 TREx D1 cells, calcium flux, dopamine EC20 potentiation; in the data active = potentiation above about 30%
D1 agonist = activates the human D1 dopamine receptor | activation, % at 2 µM | HEK293 T-REx D1 cells, calcium flux, agonist mode | hit rate 1% among 360,000 | P21728 | AID 504660; in the data active = activation above about 30%
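Agonism was scored from calcium flux recorded over 180 s (1 read/s) after pintool compound addition, following a 10-cycle baseline. Cells were inducible force-coupled HEK293 TREx D1, plated overnight at 30 C and loaded with no-wash calcium dye.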
Of the large screens only hits and unclear results are named; the others gave an inactive call. The list is not random: actives were taken first. Their share in the collection is about 6%.

CCc1ccc(S(=O)(=O)Nc2ccc(Br)cn2)cc1	D1 antagonist -30
COc1ccc(OCC(=O)NNC(=O)c2ccccn2)cc1	D3 antag -82
COc1ccccc1C(=O)N1CCC(N2CCN(c3ccccc3OC)CC2)CC1	D3 antag -65
Cc1cc(Br)ccc1SCC(=O)OCC(=O)N1CCN(C(=O)c2ccco2)CC1	D1 agonist 34.1
O=C(COc1ccc(Cl)cc1)Nc1ccc2nc(SCC(=O)N3CCCC3)sc2c1	none (no result: D3 antag)
COc1cccc(OC)c1C(=O)Nc1cccc(-c2nc3cc(C)cc(C)c3o2)c1	none (no result: D3 antag)
Cc1ccc(CNC(=O)CCc2c(C)c3cc4c(C)coc4cc3oc2=O)cc1	none (no result: D3 antag)
COc1ccc(N2CCN(C(=O)c3cc4c(-c5cccc(OC)c5)nn(C)c4s3)CC2)cc1	none
O=C(NC(=S)Nc1ccc(N2CCOCC2)c(Cl)c1)c1sc2ccccc2c1Cl	D1 antagonist -31
OC(CNCc1ccccc1F)(c1ccc(F)cc1)c1ccc(F)cc1	none
CC(C)(C)C1CCC2(CC1)NC(CO)(CO)CO2 (stereo not drawn)	D1 antagonist -34.0
O=C(COc1ccc(Cl)cc1)N1CCN(c2ccc([N+](=O)[O-])c(N3CCCCC3)c2)CC1	D1 antagonist -31
CCc1ccc(NC(=O)NCCN2CCN(c3ccc(OC)cc3)CC2)cc1	none
CC1CCN(C(=S)c2ccc(O)cc2)CC1	D1 antagonist -75
COC(=O)c1sccc1S(=O)(=O)N1CCCC(N(C)CCc2ccccn2)C1 (stereo not drawn)	D1 antagonist -35
Cc1cc2oc(C(=O)Nc3c(C)n(C)n(-c4ccccc4)c3=O)c(C)c2cc1C	none
CCN1C(=O)[C@@H]2[C@H](C1=O)[C@@H]1C(=O)Nc3ccccc3C(=O)N1[C@@H]2c1ccc(OC)cc1	D3 ag 35
CC(C)(C)NCC(O)(c1ccc(Cl)cc1)c1ccc(Cl)cc1	none
CC1(C)N=C(N)N=C(N)N1c1ccc(Cl)cc1	none (no result: D3 antag, D1 antagonist, D1 potentiator, D1 agonist)
Cc1onc(-c2ccccc2)c1C(=O)NCc1ccc2c(c1)OCO2	none
CCCN1CCN(CCCNC(=S)Nc2ccc(F)cc2)CC1	none
CCN(CC)c1ccc(/C=C2\C(=O)c3ccc(C(=O)O)cc3C2=O)cc1	D1 agonist 354
Cc1ccc(S(=O)(=O)n2nc(-c3ccc(Cl)cc3)nc2NCc2ccc(F)cc2)cc1	D1 antagonist -48 (no result: D3 antag)
CCCCCCCC(=O)Nc1cc(C(=O)NCCC)ccc1N1CCC2(CC1)CC(c1ccccc1)=NO2	D3 ag 48, D3 antag -119
Cc1cc(C(=O)CSc2n[nH]c(N)n2)c(C)n1-c1ccc2c(c1)OCO2	D1 antagonist -39.6
OC(COc1ccccc1Cl)CN1CCN(CC(O)COc2ccccc2Cl)CC1 (stereo not drawn)	D3 antag inconclusive, D1 antagonist -82, D1 agonist 99
COc1ccc(C(CNC(=O)COc2ccc(C)cc2)N2CCCCC2)cc1 (stereo not drawn)	none (no result: D3 antag)
CCCCC(CC)CNC(=O)c1ccc(Cn2c(=O)[nH]c3cc(OC)c(OC)cc3c2=O)cc1 (stereo not drawn)	none (no result: D3 antag)
CCOc1ccc2[nH]c(=O)c(CN(Cc3cccs3)Cc3nnnn3C(C)(C)C)cc2c1	D1 antagonist -30
Cc1ccc(S(=O)(=O)Nc2ccc(NC(=O)Nc3cccc(C(F)(F)F)c3)cc2)cc1	none
Cc1[nH]c2ccc(-c3n[nH]c(=S)n3Cc3ccccc3)cc2c1C	D1 antagonist -32
COc1cc(C)c(C)cc1S(=O)(=O)Nc1cccc(-c2ccc(N3CCOCC3)nn2)c1	D1 antagonist -69 (no result: D3 antag)
Cc1ccc(N2CCN(C(=O)c3cc(S(=O)(=O)N4CCCCC4)c[nH]3)CC2)c(C)c1	none (no result: D3 antag)
CCc1ccccc1NC(=O)CC1NCCNC1=O (stereo not drawn)	none (no result: D3 antag)
CCc1ccc(-c2[nH]c3c(c2-c2sc(C)c(C(=O)OC)c2O)c(=O)[nH]c(=O)n3C)cc1	none (no result: D3 antag)
Cn1c(SCC(=O)c2ccccc2)nc2cccnc21	none
CCOC(=O)c1ccccc1NC(=O)Cn1c2ncccc2c(=O)n1-c1ccccc1	none (no result: D3 antag)
O=S(=O)(c1ccccc1)N1CCSC1c1ccco1 (stereo not drawn)	D1 antagonist -44
CCOC(=O)c1c(NC(C)=O)c2c3c(sc2n1Cc1cc(C)ccc1C)CCCC3	none (no result: D3 antag)
CCOc1ccc(NC(=O)N2CCN(Cc3ccc4c(c3)OCO4)CC2)cc1	D1 antagonist -77.6
CCN(CC)c1cc2c(cc1F)c(=O)c(S(=O)(=O)c1ccc(C)cc1)cn2Cc1ccc(F)cc1	none (no result: D3 antag)
CN1CCc2nc(SCC(=O)Nc3cccc(F)c3)c(C#N)c(-c3cccs3)c2C1	D3 antag -50
Cc1cc(C)cc(NC(=O)COC(=O)COc2ccc(N(C)S(=O)(=O)c3cccs3)cc2)c1	none (no result: D1 antagonist, D1 potentiator, D1 agonist)
CC(=O)Nc1cccc(OC(=O)COc2ccc(Br)cc2)c1	D1 antagonist -31
O=C(NNC(=O)c1ccc2nonc2c1)Nc1ccc(Cl)cc1	D3 antag -69
O=[N+]([O-])c1cc(S(=O)(=O)C(F)(F)F)ccc1N1CCN(c2ccccc2)CC1	D3 antag -53.7
CCOC(=O)C1=C(C)N(c2ccc(OC)cc2)C(=O)/C1=C\c1cccs1	D3 ag 71.5
COc1ccc(NC(C)=O)cc1S(=O)(=O)N(C)Cc1c(C)nn(-c2ccccc2)c1C	D1 antagonist -33
CN1C[C@H](C(=O)NC2(C)OC3(O)[C@@H]4CCCN4C(=O)[C@H](Cc4ccccc4)N3C2=O)CC2c3cccc4[nH]cc(c34)C[C@H]21 (stereo partly drawn)	D3 antag -57 (no result: D1 antagonist, D1 potentiator, D1 agonist)
COc1ccc(OCc2nnc(SC(C)C(=O)Nc3ccc(N4CCOCC4)cc3)n2C)cc1 (stereo not drawn)	D3 antag -77.2 (no result: D1 antagonist, D1 potentiator, D1 agonist)
Cc1cccc(NC(=O)CSc2nc3c(sc4ccccc43)c(=O)n2CCCC(=O)NC2CCCC2)c1	none (no result: D3 antag)
CN1CCN(C2=Cc3ccccc3Sc3cc(F)c(F)cc32)CC1	D3 antag -61.7, D1 antagonist -83.5, D1 agonist 56.3
CCOC(=O)/C=C/C(=O)Nc1ccc(Oc2ccccc2)cc1	D1 antagonist -36
CCCCn1cc(S(=O)(=O)c2ccc(CC)cc2)c(=O)c2cc(F)c(N3CCOCC3)cc21	none (no result: D3 antag)
COc1cccc(/C=N/Nc2ncnc3c2[nH]c2ccc(C)cc23)c1OC	D1 antagonist -34
CCOc1ccc(CSC2=NCCN2)cc1Cl	D1 antagonist -35.3
COc1ccc(N(CC(=O)N/N=C/c2cccnc2)S(=O)(=O)c2ccccc2)c(OC)c1	none
CCN(Cc1ccccc1)Cc1c(O)ccc2oc(C)c(C(=O)Nc3ccccc3C)c12	none (no result: D3 antag)
CC(Oc1ccc(Cl)cc1Cl)C(=O)NC1CCSC1=O (stereo not drawn)	D3 antag -75
Cc1cc(C)c2c(-n3cccc3)c(C(=O)NCCCN3CCCCC3C)sc2n1 (stereo not drawn)	none (no result: D3 antag)

Screens from PubChem BioAssay.
